{"source": "PubChem BioAssay (Tox21)", "note": "Calls of active or inactive are those of the source. Where a call stands in place of a potency, no number is given. Calls come from the whole dose curve."}
{"assay": "G protein-coupled receptor (GPCR) small molecule agonists, calcium flux assay: HEK293 wild type cell line counter screen (AID 1920065)", "conditions": "HEK293 WT calcium flux, fluorescence, agonist mode; series mostly up to 57.6 µM", "description": "U.S. Tox21 Program National Center for Advancing Translational Sciences [NCATS] Division of Preclinical Innovation [DPI] U.S. Environmental Protection Agency [EPA] National Institutes of Environmental Health Sciences [NIEHS] National Toxicology Program [NTP] U.S. Food and Drug Administration [FDA] Assay overview: The increased intracellular calcium release that occurred upon G protein-coupled receptor (GPCR) activation led to the frequent use of calcium flux assays to detect GPCR activation. For the purpose of studying and screening compounds that may activate GPCR, receptor-overexpressing models were typically generated using Hek293 wild-type (WT) cells. In order to eliminate the compounds that may have induced calcium release for non-specific activation, a counter-assay utilizing calcium flux on Hek293 WT cells was performed. The data were formulated in order to serve as a control for any calcium flux detection utilizing Hek293 cells with either GPCR overexpression or gene modification. The procurement of Hek293 WT cells from ATCC. Fluorescence intensity can be utilized to determine the activation of the compound in a calcium flux assay. As a counter control, this cell line was utilized to screen the Tox21 10K compound library.\nAssay Protocol Summary: Hek293 cells were dispensed at 1500cells/4uL/well in 1536-well black wall/clear bottom plates using a multidrop dispenser. After the assay plates were incubated at a 37 C/5% CO2 incubator for 18 hours, 4 uL of Calcium Dye Solution was added to each well. The plates were incubated at 37 C for 1 hour. For agonist mode, 23 nL of compounds dissolved in DMSO, positive control (ATP) or DMSO only was transferred to the assay plate by a pin tool station. The fluorescence intensity in the plates was measured using FDSS 7000EX kinetic plate reader with a filter set of Ex/Em=480/540 for 3 min at 1 sec intervals. Each test compound was measured at 15 concentrations and in triplicates."}
{"smiles": "c1ccc(Nc2ccccc2)cc1", "Potency": "inactive"}
{"smiles": "O=C(c1ccc(O)cc1)c1ccc(O)cc1O", "Potency": "inactive"}
{"smiles": "CC1(C)S[C@@H]2[C@H](NC(=O)[C@H](N)c3ccccc3)C(=O)N2[C@H]1C(=O)O", "Potency": "inactive"}
{"smiles": "C[C@H]1C[C@@H]2[C@H]([C@@H](O)C[C@@]3(C)[C@H]2CC[C@]3(O)C(=O)CO)[C@@]2(C)C=CC(=O)C=C12", "Potency": "inactive"}
{"smiles": "CNC(=S)N(C)C", "Potency": "inactive"}
{"smiles": "CC1=CC2C3CC(C=C3C)C2C1", "note": "(stereo not given)", "Potency": "inactive"}
{"smiles": "CCOC(N)=O", "Potency": "inactive"}
{"smiles": "CCCCOC(=O)CCCCCCCCC(=O)OCCCC", "Potency": "inactive"}
{"smiles": "CCCCCCCCCCCCS", "Potency": "inactive"}
{"smiles": "O=c1cc[nH]c(=S)[nH]1", "Potency": "inactive"}
{"smiles": "Cc1cccc2n[nH]nc12", "Potency": "inactive"}
{"smiles": "CCCCOC(=O)CC(CC(=O)OCCCC)(OC(C)=O)C(=O)OCCCC", "Potency": "inactive"}
{"smiles": "O=C(O)c1ccc(C(=O)O)cc1", "Potency": "inactive"}
{"smiles": "Oc1ccc2ccccc2c1N=Nc1ccccc1", "Potency": "inactive"}
{"smiles": "CCCOC(=O)c1ccccc1", "Potency": "inactive"}
{"smiles": "Cc1cccc(C)c1O", "Potency": "inactive"}
{"smiles": "CCCCCCCC/C=C\\CCCCCCCC(=O)O", "Potency": "inactive"}
{"smiles": "C/C=C/c1ccc(OC)cc1", "Potency": "inactive"}
{"smiles": "NC(=O)c1cccnc1", "Potency": "inactive"}
{"smiles": "O=C=Nc1ccc(Cc2ccc(N=C=O)cc2)cc1", "Potency": "inactive"}
{"smiles": "COc1ccc(Cl)cc1C(=O)NCCc1ccc(S(=O)(=O)NC(=O)NC2CCCCC2)cc1", "Potency": "inactive"}
{"smiles": "C=C(C)C(=O)OCC(C)C", "Potency": "inactive"}
{"smiles": "CCCCCCC(C)(C)S", "Potency": "inactive"}
{"smiles": "Nc1nc(=S)c2[nH]cnc2[nH]1", "Potency": "inactive"}
{"smiles": "CC(C)OP(=O)(CP(=O)(OC(C)C)OC(C)C)OC(C)C", "Potency": "inactive"}
{"smiles": "Nc1ccc(S(=O)(=O)c2ccc(N)cc2)cc1", "Potency": "inactive"}
{"smiles": "CCCCCCCC(=O)OCC(O)CO", "note": "(stereo not given)", "Potency": "inactive"}
{"smiles": "CCCCCCc1ccc(O)cc1O", "Potency": "inactive"}
{"smiles": "O=C(O)CCCCCCCCC(=O)O", "Potency": "inactive"}
{"smiles": "COCC(C)N", "note": "(stereo not given)", "Potency": "inactive"}
{"smiles": "CCCCCCCCCCCCCC[N+](C)(C)C", "Potency": "inactive"}
{"smiles": "CC1=C(/C=C/C(C)=C/C=C/C(C)=C/C(=O)Nc2ccc(O)cc2)C(C)(C)CCC1", "Potency": "inactive"}
{"smiles": "CCCc1cc(=O)[nH]c(=S)[nH]1", "Potency": "inactive"}
{"smiles": "COCCCN", "Potency": "inactive"}
{"smiles": "CC(=O)Oc1ccc(C(c2ccc(OC(C)=O)cc2)c2ccccn2)cc1", "Potency": "inactive"}
{"smiles": "CC(C)(C)c1cccc(C(C)(C)C)c1O", "Potency": "inactive"}
{"smiles": "CN(C)C", "Potency": "inactive"}
{"smiles": "CC(C)(C#N)c1cc(Cn2cncn2)cc(C(C)(C)C#N)c1", "Potency": "inactive"}
{"smiles": "COC(=O)CCCC(=O)OC", "Potency": "inactive"}
{"smiles": "Nc1cc([N+](=O)[O-])ccc1C(=O)O", "Potency": "inactive"}
